Screening data as filed in PubChem BioAssay.
Shown is part of a subset that was picked to be rich in hits.
TDP1 cell CPT – growth inhibition of DT40 Tdp1-/-;hTDP1 cells with camptothecin (screen for TDP1 inhibitors) | Potency, µM (titrated, usually from 46.2 µM), without a hit: top-dose activity change, negative = growth inhibition, most hits filed as inhibitors | chicken DT40 Tdp1-/-;hTDP1 cells + 20 nM CPT, ATP luminescence, 48 h | hit rate 12% among 420,000; further: potency means the concentration at half of the fitted maximal effect; nearly all actives have a fitted effect of over 55% in size
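Cell growth measured by CellTiter-Glo luminescence after a minimum 48 h, 37 C compound exposure with 20 nM CPT in Tdp1-knockout DT40 cells stably expressing hTDP1, seeded 400/well; qHTS titration format.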
12-LOX inh – inhibitors of human 12S-lipoxygenase ALOX12 | AID 1671190 | P18054 | Potency, µM (doses to about 108 µM), inactives show at the top dose activity change, negative = inhibition, hits mostly inhibitors | hit rate 1.1% among 580,000 | purified 12hLO, xylenol orange hydroperoxide absorbance; further: potency means the concentration at half of the fitted maximal effect
Target sequence (P18054 whole entry, looked up): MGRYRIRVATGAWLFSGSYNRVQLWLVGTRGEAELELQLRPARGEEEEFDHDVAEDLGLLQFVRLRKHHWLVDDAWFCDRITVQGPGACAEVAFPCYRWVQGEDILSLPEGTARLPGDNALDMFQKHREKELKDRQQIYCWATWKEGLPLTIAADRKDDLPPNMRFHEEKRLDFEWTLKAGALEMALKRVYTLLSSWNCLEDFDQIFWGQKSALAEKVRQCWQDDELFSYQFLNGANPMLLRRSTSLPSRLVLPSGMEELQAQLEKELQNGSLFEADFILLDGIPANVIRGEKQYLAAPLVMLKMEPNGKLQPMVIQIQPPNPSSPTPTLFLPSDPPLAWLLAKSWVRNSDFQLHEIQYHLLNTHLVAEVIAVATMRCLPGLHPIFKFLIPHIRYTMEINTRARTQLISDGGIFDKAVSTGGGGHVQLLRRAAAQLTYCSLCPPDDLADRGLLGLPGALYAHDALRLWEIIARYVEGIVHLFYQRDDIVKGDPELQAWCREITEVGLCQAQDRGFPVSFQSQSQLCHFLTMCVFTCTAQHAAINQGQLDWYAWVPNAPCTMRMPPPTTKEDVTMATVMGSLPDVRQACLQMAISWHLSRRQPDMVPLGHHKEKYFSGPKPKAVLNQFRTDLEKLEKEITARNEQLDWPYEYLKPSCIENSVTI
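Hydroperoxide product was detected by ferrous iron/xylenol orange as the 573 to 405 nm absorbance ratio. Arachidonic acid at 40 uM (final) was turned over for 30 min at room temperature by 150 nM human 12hLO, pH 7.0 Hepes buffer, after 15 min compound preincubation.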
IL1B secr inh – inflammasome signaling inhibition, IL-1 beta readout. THP-1 LPS/ATP IL-1B secretion, AlphaLISA, 16 h; hits give low values. activity change, % at 57.5 µM. hit rate 4.7% among 360,000; in the data active means activity change below about -50%; inconclusive means mostly about -30% to -49%
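THP-1 cells pretreated 1 hr with compounds (up to 57.5 uM final), then stimulated with LPS (250 ng/mL final) plus ATP (1.25 mM final); secreted IL-1B measured by AlphaLISA after 16 hr, decreased signal indicating inhibition.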
HT1080NT lethal – kills 2HG-producing HT-1080-NT fibrosarcoma cells; HT-1080-NT fibrosarcoma viability, CellTiter-Glo ATP luminescence, 48 h; Potency, µM (titrated, usually from 46.1 µM), inactives show at the highest dose activity, negative = less viability, actives largely listed as cytotoxic; hit rate 1.6% among 360,000;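 further: NT is the 2HG producing partner of a matched IDH1 knockdown line; potency means the concentration at half of the fitted maximal effect; 0% = DMSO-treated cells and -100% = media-only wells without cells; nearly all actives have a fitted effect of over 55% in size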
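Viability by CellTiter-Glo luminescence after 48 h compound exposure at 37C of HT-1080-NT cells (750/well, RPMI, 5% FBS). % activity scaled between DMSO wells and medium-only wells, then curve-fitted and categorized by curve class.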
HT1080 IDH1KD tx – toxicity to HT-1080 IDH1 knockdown cells (counter line); HT-1080 IDH1 knockdown viability, ATP luminescence, 48 h; Potency, µM (doses to about 46.1 µM), for the others: top-dose activity, negative = toxicity, usual class: cytotoxic; hit rate 2% among 360,000;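 further: potency means the concentration at half of the fitted maximal effect; 0% = DMSO wells and -100% = cell-free medium wells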
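IDH1KD HT-1080 cells, 750/well, RPMI + 5% FBS; compound pinned after 2 h settling; 48 h, 37 °C; CellTiter-Glo luminescence; % activity normalised to DMSO and no-cell wells; curves fitted, classed by r2 and efficacy.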
TDP1 cell noCPT – qHTS for Inhibitors of human tyrosyl-DNA phosphodiesterase 1 (TDP1): qHTS in cells in absence of CPT; Potency, µM (highest dose often 46.2 µM), inactives show at the highest dose activity change, negative = growth inhibition, usual class: inhibitors; DT40 Tdp1-/- hTDP1 cells, no CPT, ATP luminescence, 48 h; hit rate 15% among 420,000; further: potency means the concentration at half of the fitted maximal effect; nearly all actives have a fitted effect of over 55% in size
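Seeded 400 DT40-hTDP1 cells/well (vehicle DMSO, no 20 nM CPT); pinned compounds; ≥48 hr at 37 °C; CellTiter-Glo luminescence as viability measure.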
* marks the source's active call; other numbers are inactive results; ! = not confirmed by another sample; [ ] = another dose, or the depositor's remark. Unless noted, the call rests on the fitted dose curve; in most records, active means well fitted curve in the direction sought with a large enough effect; inconclusive means small, poorly fitted or top-dose-only effect, or another doubt; inactive means no such curve, though single readings can be large; an effect the other way counts as inactive or inconclusive. Unless noted, on the % scale 0 is the no-effect control and ±100 the full control effect.

What do the screens show for `CCc1nccc2c1[nH]c1ccccc12`?
TDP1 cell CPT: -26.6%; 12-LOX inh: 13.9%; IL1B secr inh: -1.0; HT1080NT lethal: 0.0%; HT1080 IDH1KD tx: -6.0%; TDP1 cell noCPT: inconclusive

How did CCOC(=O)[C@]12Cc3c(cc(OC)c(OC)c3OC)[C@H]1N(CCC(=O)OC)C(=O)c1ccccc12 do in these assays?
TDP1 cell CPT: 18.4µM*; 12-LOX inh: 95.8%; IL1B secr inh: -116.3*; HT1080NT lethal: inconclusive; HT1080 IDH1KD tx: inconclusive; TDP1 cell noCPT: 16.4µM*

What do the screens show for `CC(C)(C)c1ccc(OCC(=O)N2CCN(Cc3nc(N)c4ccccc4n3)CC2)cc1`?
12-LOX inh: -1.0%

How did CC1OC(OC2CCC3(C=O)[C@H]4CCC5(C)C(C6=CC(=O)OC6)CCC5(O)[C@@H]4CCC3(O)C2)CC2OC(C)(C)OC12 (some centres not stated) do in these assays?
12-LOX inh: 19.0%

How did O=C(CF)NC(NC(=S)Nc1cccc([N+](=O)[O-])c1)C(Cl)(Cl)Cl (configuration not stated) do in these assays?
TDP1 cell CPT: 20.6µM*; 12-LOX inh: inconclusive; IL1B secr inh: -18.6; HT1080NT lethal: 4.4%; HT1080 IDH1KD tx: 6.7%; TDP1 cell noCPT: inconclusive

Results for Cc1cccc(OCC(=O)N2CCC3(CC2)c2nccn2-c2ccccc2CN3C)c1 ?
12-LOX inh: 43.6%

How did C=C(C)C(=O)OC[N+](C)(C)CCOC(=O)C(O)(c1ccccc1)C1CCCC1 (configuration not stated) do in these assays?
12-LOX inh: 10.3%

How did O=[S+]1([O-])NC2(CCN(Cc3ccccn3)C2)CNc2ccccc21 (configuration not stated) do in these assays?
12-LOX inh: 58.3%

What do the screens show for `CC(C)c1ccc(NC(=O)C2CCN(S(=O)(=O)c3ccc(Br)s3)CC2)cc1`?
TDP1 cell CPT: inconclusive; 12-LOX inh: -18.4%; TDP1 cell noCPT: inconclusive

How did COC(=O)C1=C(c2cccc(OC)c2OC)C[C@@H]2CC[C@H]1N2C(=O)N1CCCC1 do in these assays?
TDP1 cell CPT: 20.6µM*; 12-LOX inh: 0.0%; IL1B secr inh: 5.0; HT1080NT lethal: 23.7%; HT1080 IDH1KD tx: 7.2%

What do the screens show for `O=C1CC[C@]2(O)C3Cc4ccc(O)c5c4C2(CCN3CC2CC2)C1O5` (some centres not stated)?
TDP1 cell CPT: -1.1%; TDP1 cell noCPT: -5.0%

What do the screens show for `CCC(CC)c1cc([C@H]2CN3CC[C@H]2C[C@@H]3CNC(=O)c2cccs2)nc(-c2ccncc2)n1`?
12-LOX inh: 0.5%

What do the screens show for `CCCCN(CC)c1c([N+](=O)[O-])cc(C(F)(F)F)cc1[N+](=O)[O-]`?
TDP1 cell CPT: -4.5%; TDP1 cell noCPT: 18.4%

What do the screens show for `CN1C(=O)N(C)C(=O)C(CCc2ccncc2)(Cc2ccc3c(c2)OCO3)C1=O`?
TDP1 cell CPT: inconclusive; 12-LOX inh: 2.2%; IL1B secr inh: -8.5; HT1080NT lethal: -0.8%; HT1080 IDH1KD tx: inconclusive; TDP1 cell noCPT: 16.4µM*

How did NS(=O)(=O)c1ccc(N=Nc2c(O)[nH]c(=S)[nH]c2=O)cc1 do in these assays?
TDP1 cell CPT: 1.6%; 12-LOX inh: 39.8µM*; IL1B secr inh: 22.7; HT1080NT lethal: 2.6%; HT1080 IDH1KD tx: 13.3%; TDP1 cell noCPT: -5.4%

How did CCOc1ccc(CCNC(=O)c2ccc(-n3c(C)cc4c3CCCC4)cc2)cc1OCC do in these assays?
TDP1 cell CPT: 11.6µM*; 12-LOX inh: 30.2%; TDP1 cell noCPT: 11.6µM*

What do the screens show for `Oc1ccc2c3c1OC1c4[nH]c5ccccc5c4C[C@@]4(O)C(C2)N(CC2CC2)CC[C@]314` (some centres not stated)?
TDP1 cell CPT: inconclusive; 12-LOX inh: -17.4%; IL1B secr inh: -63.7*; HT1080NT lethal: inconclusive; HT1080 IDH1KD tx: inconclusive; TDP1 cell noCPT: inconclusive

How did C[C@]12CCC3C(CCC4=CC(O)CC[C@@]43/C=N/O)C1(O)CCC2C1=CC(=O)OC1 (some centres not stated) do in these assays?
TDP1 cell CPT: 4.4%; 12-LOX inh: 0.0%; IL1B secr inh: -71.3*; HT1080NT lethal: 3.26µM*; HT1080 IDH1KD tx: 0.82µM*; TDP1 cell noCPT: inconclusive

Results for COc1ccc2c(c1)/C(=C/c1cnc[nH]1)C(=O)N2 ?
TDP1 cell CPT: 2.59µM*; 12-LOX inh: 9.5%; IL1B secr inh: -111.3*; HT1080NT lethal: inconclusive; HT1080 IDH1KD tx: 14.6µM*!; TDP1 cell noCPT: 1.16µM*

Results for CC1(C)Cc2c(c(N3CCOCC3)nc3snc(N)c23)CO1 ?
TDP1 cell CPT: 2.82µM*; 12-LOX inh: 67.6%; IL1B secr inh: -107.5*; HT1080NT lethal: 11.2µM*; HT1080 IDH1KD tx: 20µM*; TDP1 cell noCPT: 2.51µM*

Results for CCOC(=O)C1=CC(=C2C(=O)N(CC)C(=S)N(CC)C2=O)c2ccccc2O1 ?
TDP1 cell CPT: 1.4%; 12-LOX inh: 17.8µM*; IL1B secr inh: -15.2; HT1080NT lethal: 4.9%; HT1080 IDH1KD tx: 4.1%; TDP1 cell noCPT: -9.4%

How did CC(C)C[C@@H](CN(N=O)[C@@H](Cc1ccccc1)CN(C)N=O)N(CCc1ccccc1)N=O do in these assays?
TDP1 cell CPT: inconclusive; 12-LOX inh: -1.7%; IL1B secr inh: 2.2; HT1080NT lethal: 5.3%; HT1080 IDH1KD tx: 11.0%; TDP1 cell noCPT: inconclusive

How did CC(=O)Nc1ccc(S(=O)(=O)NC[C@H]2C[C@@H]3CCN2C[C@@H]3c2cc(-c3ccccc3)nn2C)cc1 do in these assays?
12-LOX inh: 6.5%

How did O=C(c1sc2cc(F)ccc2c1Cl)N1CCC2(CC1)OCCO2 do in these assays?
12-LOX inh: 7.1%

Results for CCCCCn1c(=O)c(C(=O)Nc2ccccc2N)c(O)c2ccccc21 ?
TDP1 cell CPT: inconclusive; 12-LOX inh: -1.8%; IL1B secr inh: 7.5; HT1080NT lethal: 0.0%; HT1080 IDH1KD tx: 8.6%; TDP1 cell noCPT: 20.6µM*

What do the screens show for `O=C(CCl)c1ccc(O)c(O)c1`?
TDP1 cell CPT: inconclusive; TDP1 cell noCPT: 11.2µM*
